Bioassay records: PubChem BioAssay, National Center for Advancing Translational Sciences (NCATS)
HEK cytotox = Cytotoxic Profiling in HEK 293 Cell Line of Diverse Libraries Using Quantitative High-Throughput Screening. 94,000 tested, 6.6% active. HEK 293 viability, ATP luminescence (CellTiter-Glo), 48-72 h. Potency, µM (top dose mostly 115 µM), for inactives: at the highest dose activity change, negative = cytotoxicity, most hits filed as inhibitors; also: % is scaled to controls: 0 for no effect and ±100 for the full control effect; nearly all actives have a fitted effect of over 60% in size
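Cells seeded first (HEK 293, 250 cells/well), then compound added by pintool. Incubation ran 48 or 72 hr at 37 degree Celsius. CellTiter-Glo was added and luminescence imaged after 10 min at room temperature.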
Luciferase inh = Firefly luciferase inhibition profiling of diverse chemical library using quantitative high-throughput screening. purified P. pyralis luciferase, luminescence, biochemical. AID 1347043, 2019. Luciferin 4-monooxygenase (Photinus pyralis), P08659. 76,000 tested, 2.5% active. Potency, µM (series often up to 115 µM), most hits filed as inhibitors; also: % is scaled to controls: 0 for no effect and ±100 for the full control effect; nearly all actives have a fitted effect of over 65% in size
Target sequence (P08659 whole entry, looked up): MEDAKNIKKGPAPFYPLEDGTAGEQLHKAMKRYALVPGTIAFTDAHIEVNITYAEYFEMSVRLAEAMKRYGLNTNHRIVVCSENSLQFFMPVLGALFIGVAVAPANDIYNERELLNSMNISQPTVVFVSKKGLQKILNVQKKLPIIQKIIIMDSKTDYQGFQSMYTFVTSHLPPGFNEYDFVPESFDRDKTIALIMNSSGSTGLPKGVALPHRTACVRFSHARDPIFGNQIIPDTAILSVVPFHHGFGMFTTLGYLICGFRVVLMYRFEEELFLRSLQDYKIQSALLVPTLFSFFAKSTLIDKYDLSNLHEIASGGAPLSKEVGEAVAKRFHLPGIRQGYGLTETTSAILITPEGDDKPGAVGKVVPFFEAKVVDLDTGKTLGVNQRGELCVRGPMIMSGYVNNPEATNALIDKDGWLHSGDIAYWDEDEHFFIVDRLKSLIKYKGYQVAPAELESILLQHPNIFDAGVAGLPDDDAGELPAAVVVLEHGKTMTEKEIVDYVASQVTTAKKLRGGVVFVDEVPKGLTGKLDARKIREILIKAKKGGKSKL
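Luminescence read by CCD imaging after purified firefly luciferase (10nM final) was added to substrate buffer holding 10uM D-luciferin and 10uM ATP, pH 7.5, pre-dosed with compound.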
3T3 cytotox = Cytotoxic Profiling in NIH 3T3 Cell Line of Diverse Libraries Using Quantitative High-Throughput Screening | Potency, µM (series often up to 96.7 µM), for inactives: top-dose activity change, negative = cytotoxicity, most hits filed as inhibitors | 94,000 tested, 4.3% active | NIH 3T3 viability, CellTiter-Glo ATP luminescence, 48-72 h; also: % is scaled to controls: 0 for no effect and ±100 for the full control effect; nearly all actives have a fitted effect of over 55% in size
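Cytotoxicity is measured as loss of cellular ATP: NIH 3T3 cells (400/well) are exposed to compound for 48 or 72 hr at 37 °C, then CellTiter-Glo luminescence is imaged after 10 min at room temperature.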
NPR1 antag = Natriuretic polypeptide receptor (hNpr1) antagonism - Primary qHTS; Atrial natriuretic peptide receptor 1 (Homo sapiens), P16066; 76,000 tested, 1.6% active; HEK293 hNpr1 GloSensor cGMP, ANP-stimulated luminescence; Potency, µM (doses to about 46.3 µM), for inactives: at the highest dose activity change, negative = inhibition, hits mostly inhibitors; calls by dose curve; also: % is scaled to controls: 0 for no effect and ±100 for the full control effect; nearly all actives have a fitted effect of over 60% in size
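Compound pre-incubated 30 min at room temperature on GloSensor-loaded HEK293 cells stably carrying hNpr1 and the pGS-40F cGMP biosensor. Stimulation uses hNppA at 0.1 nM final; luminescence is taken at baseline and 20 min post-agonist.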
Npr1 antag conf = Natriuretic polypeptide receptor (hNpr1) antagonism - Confirmation. shares compounds with NPR1 antag. HEK293 hNpr1 cGMP GloSensor luminescence, ANP-stimulated. Potency, µM (doses to about 57.6 µM), inactives show top-dose activity change, negative = inhibition, usual class: inhibitors. 1,400 tested, 76% active; calls by dose curve; also: nearly all actives have a fitted effect of over 70% in size
NPR2 antag = Natriuretic polypeptide receptor (hNpr2) antagonism - Subtype selectivity assay; shares compounds with NPR1 antag; Potency, µM (doses to about 57.6 µM), inactives show at the top dose activity change, negative = inhibition, hits mostly inhibitors; 1,400 tested, 67% active; HEK293 hNpr2 GloSensor cGMP luminescence, CNP-stimulated; calls by dose curve; also: nearly all actives have a fitted effect of over 70% in size
FLuc inh counter = Natriuretic polypeptide receptor (hNpr1) antagonism - Confirmation firefly luciferase (FLuc) inhibition counterscreen. purified FLuc enzyme, luminescence, Km substrate. 1,400 tested, 0.7% active. shares compounds with NPR1 antag. Potency, µM (doses to about 57.6 µM), for inactives: at the highest dose activity change, negative = inhibition, most hits filed as inhibitors; also: 0% is about no effect
GloSensor ctrl = Natriuretic polypeptide receptor (hNpr1) antagonism - Counterscreen GloSensor control cell line | HEK293 GloSensor cGMP, SNP-stimulated, luminescence | Potency, µM (top dose mostly 57.6 µM), for inactives: top-dose activity change, negative = inhibition, actives largely listed as inhibitors | shares compounds with NPR1 antag | 1,400 tested, 69% active; calls by dose curve; also: % is scaled to controls: 0 for no effect and ±100 for the full control effect; nearly all actives have a fitted effect of over 70% in size
Active calls of the source: *; i = inactive; ? = inconclusive; · = no result shown; [ ] = dose if it differs, or a comment. In the library only some 11% were active in any assay of this set; here they are far more common. Unless noted, calls follow the shape of the dose curve; as a rule, active = well fitted curve in the direction sought with a large enough effect; inconclusive = small, poorly fitted or top-dose-only effect, or another doubt; inactive = no such curve, though single readings can be large; an effect the other way counts as inactive or inconclusive. Potency is read from the fitted curve at half-maximal effect.

SMILES	HEK cytotox	Luciferase inh	3T3 cytotox	NPR1 antag	Npr1 antag conf	NPR2 antag	FLuc inh counter	GloSensor ctrl
O=C(c1ccccc1F)N1CCN(C(=O)c2nnn3c2COC(c2ccc(Cl)cc2)C3)CC1 (stereo unspecified)	?	i	?	14.1µM*	27.3µM*	?	2.2%	?
COCc1nc(-c2ccc(OC3CCN(C(=O)c4nn(C)c5ccccc45)C3)cc2)no1 (stereo unspecified)	?	i	?	11.2µM*	19.3µM*	19.3µM*	0.4%	19.3µM*
O=C(Nc1ccc(Cl)cc1)N1CCCC(C(=O)N2CCC(N3CCOC3=O)CC2)C1 (stereo unspecified)	-27.2%	·	-27.3%	·	·	·	·	·
O=C(Nc1ccc(Cl)cc1)c1nc2c(o1)CCN(Cc1ccc3cn[nH]c3c1)CC2	44.7µM*	i	?	0.562µM*	3.53µM*	3.96µM*	-2.8%[86.2 µM]	3.96µM*
C[C@@]12CCC(=O)C[C@@H]1C[C@H](OC(=O)NCc1ccccc1)CC2	-18.2%	·	?	·	·	·	·	·
COc1ccccc1Cn1c(=O)c(C(=O)N2CCN(C(C)=O)CC2)nc2cccnc21	i	·	3.2%	·	·	·	·	·
CCc1nc2c(c(-c3ccc(Cl)cc3)n1)CCN(Cc1ccc(NC(C)=O)cc1)CC2	?	i	-26.0%	-11.3%	·	·	·	·
COCc1nc(-c2ccc(OC3CCN(C(=O)CCc4ccc(OC)cc4)C3)cc2)no1 (stereo unspecified)	?	i	?	14.1µM*	27.3µM*	27.3µM*	-4.2%	?
CC(C)C(=O)NC1CCN(c2ccc3nnc(-c4ccccc4)n3n2)CC1	-13.0%	·	-24.0%	·	·	·	·	·
O=C(c1cccc(Br)c1)N1CCN(c2cc(-c3ccc(Cl)cc3)[nH]n2)CC1	39.8µM*	i	31.6µM*	?	24.3µM*	?	-1.3%	?
Fc1ccccc1Nc1cnc2ccc(-n3ccnc3)nn12	?	i	?	-11.4%[70.6 µM]	·	·	·	·
Cc1ccc(C(=O)N2CCC3(CC2)N=C(c2ccc(Br)cc2)NO3)cc1	?	i	-22.1%	15.8µM*	21.7µM*	19.3µM*	2.2%	19.3µM*
CCOc1ccc(C(=O)N2CCC3(CC2)N=C(c2ccc(Cl)cc2)NO3)cc1	?	i	0.7%	8.91µM*	19.3µM*	17.2µM*	-3.3%	15.3µM*
COc1ccc(CC(=O)N2CCC(Cc3nc(-c4ccccc4)no3)CC2)cc1Cl	?	i	35.5µM*	12.6µM*	24.3µM*	27.3µM*	1.9%	24.3µM*
COc1ccc(CC(=O)N2CCC(Cc3nc(-c4ccccc4)no3)CC2)cc1	14.1µM*	i	11.2µM*	7.08µM*	9.68µM*	12.2µM*	-0.3%	10.9µM*
C[C@]1(CO)[C@H]2Cc3sc(NC(=O)c4ccc(F)cc4)nc3[C@@H](CC(=O)N3CCOCC3)[C@]2(C)CC[C@H]1O	-16.7%	i	-11.8%	3.1%	·	·	·	·
Cc1nn2c(c1-c1ccccc1Oc1ccccc1)N(Cc1ccccc1O)CCC2	10µM*	i	11.2µM*	7.94µM*	3.14µM*	12.5µM*	-1.7%[86.2 µM]	2.22µM*
CCc1ccc(C(=O)N2CCC(Cc3nc(C(C)C)no3)CC2)cc1	?	i	?	15.8µM*	27.3µM*	?	2.4%	24.3µM*
CC(C)C(=O)NC1CCCN(c2ccnc3ccnn23)C1 (stereo unspecified)	i	·	0.8%[138 µM]	·	·	·	·	·
CCc1cnc(N2CCC(COc3ccc4c(cnn4CC[S+](C)(=O)[O-])c3)CC2)nc1	?	i	-23.1%	8.91µM*	8.62µM*	9.68µM*	0.3%	6.85µM*
Cc1ccc(-c2ccccc2CN2CCC(C(=O)NC3CCCC3)CC2)cc1Cl	-14.8%	·	-14.9%	·	·	·	·	·
Cc1ccc(NC(=O)O[C@@H]2CC[C@]3(C)[C@H](CC[C@H]4OC(=O)C[C@H]43)[C@]2(C)CO)cc1	-23.2%[172 µM]	i	-13.1%[138 µM]	?	?	?	-5.3%[86.2 µM]	39.6µM*
Cc1ccc(C)c(S(=O)(=O)N2CCC(n3cnnc3C(C)C)CC2)c1	?	i	-22.1%	-19.8%	·	·	·	·
CCc1ccc(NC(=O)c2cc3n(n2)CC(c2ccc(Cl)cc2)OC3)cc1 (stereo unspecified)	?	i	?	11.2µM*	21.7µM*	?	-18.9%	?
Cc1cccc(-c2noc([C@@H]3Cc4nc[nH]c4CN3C(=O)c3ccccc3C(=O)O)n2)c1	-14.8%[172 µM]	?	-5.2%[174 µM]	3.8%[70.6 µM]	·	·	·	·
SMILES	HEK cytotox	Luciferase inh	3T3 cytotox	NPR1 antag	Npr1 antag conf	NPR2 antag	FLuc inh counter	GloSensor ctrl
Cc1ccc(NC(=O)Nc2ccccc2)c(=O)n1CC(=O)NC1CCCCC1	-9.0%	i	-10.2%	-0.3%	·	·	·	·
Cc1ccc(C(=O)N2CCCC(C(=O)N3CCC(c4nc5ccncc5[nH]4)CC3)C2)cc1 (stereo unspecified)	-14.4%	·	-23.5%	·	·	·	·	·
COc1ccccc1CN1CCc2nc(C(=O)Nc3ccc(Cl)cc3)oc2CC1	28.2µM*	i	50.1µM*	12.6µM*	14µM*	17.7µM*	-0.1%[86.2 µM]	12.5µM*
O=C(c1ccccc1Cl)N1CCCC(C(=O)N2CCC(N3CCOC3=O)CC2)C1 (stereo unspecified)	-0.4%	·	-18.4%	·	·	·	·	·
CC(=O)N1CCN(C(=O)c2nc3sccn3c2-c2ccncc2)CC1	-7.3%[172 µM]	·	-14.4%[138 µM]	·	·	·	·	·
CC(C)c1ccc(C(=O)N2CCC(Cc3nc(-c4ccc(F)cc4)no3)CC2)cc1	?	i	?	1.41µM*	1.37µM*	1.72µM*	-0.2%	1.37µM*
COc1ccc(C(=O)Nc2ccc(-c3noc([C@@H]4CCCN4Cc4ccccc4C)n3)cn2)cc1	?	i	-49.7%	10µM*	7.69µM*	12.2µM*	-16.0%	9.68µM*
O=C1[C@H]2CN(Cc3ccc(F)c(F)c3)C[C@H]2C(=O)N1Cc1ccc2c(c1)OCO2	-29.5%	i	-26.3%	4.8%	·	·	·	·
O=C(c1ccccc1)N1CCc2sc(C(=O)N3CCN(c4ccc(F)cc4)CC3)cc2C1	?	i	?	7.08µM*	9.68µM*	10.9µM*	0.8%	6.85µM*
